In all, about 53,000 sequences went through this assay and about 3,200 (6%) were called active. Cut-off read from the data, not from the text of the source: active = GI50 up to about 1.1 µM and inactive = higher. The list comes from a sample in which actives are over-represented; it also holds similar and randomly drawn sequences. Measured potencies and affinities stand elsewhere.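 Assay format: 96-well plates, 48-hour exposure. Here, GI50 denotes the concentration required for 50% inhibition of growth.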

The test has as its system HCC 2998. The test is described as follows: NCI tumour cell line growth inhibition, 48 h.
CISPLATIN, CHEMBL11359: the GI50 turned out to be 5.4 µM.

“[Bis(aminomethyl)tetramethylenesilane]dichloropaltinum(II), CHEMBL2146205” registered a GI50 of 25.4 µM.

As to “[Bis(aminomethyl)dimethylsilane]tetrachloroplatinum(IV), CHEMBL2146190”, the GI50 came out at 6.78 µM.

With “[Bis(aminomethyl)tetramethylenesilane]tetrachloropaltinum(IV), CHEMBL2146189”, the GI50 was found to be 0.682 µM.

As to “[Bis(aminomethyl)ethylmethylsilane]tetrachloroplatinum(IV), CHEMBL2146192”, the GI50 was 2.38 µM.

Turning to “[Bis(aminomethyl)pentamethylenesilane]tetrachloropaltinum(IV), CHEMBL2146204”, the GI50 came to 0.313 µM.

Regarding “[Bis(aminomethyl)dimethylsilane]dichloroplatinum (II), CHEMBL2146201”, the GI50 came to 10 µM.

For the substance “mu-(1,7-nanodiamine-N,N')bis-(cis-aminedichloroplatimum (II)), CHEMBL2146215”, the GI50 was 24 µM.

Substance “[Bis(aminomethyl)pentamethylenesilane]dichloropaltinum(II), CHEMBL2146202” registered a GI50 of 3.52 µM.

These data come from ChEMBL document CHEMBL1201862, “PubChem BioAssay data set” (2004).
